Read-out in assay [1]: Tumor necrosis factor receptor superfamily member 6 (Homo sapiens) (UniProt P25445)
Kind of assay: LTEA_HepaRG_FAS: Life Technologies and Expression Analysis (LTEA) Assay for Fas cell surface death receptor (FAS) using HepaRG (AID 2283447). The settings on record: mRNA level, 48 h; actives raise or lower the signal. The gist of the method:
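Differentiated HepaRG cells in serum-free induction medium were exposed 48 h to 8 half-log concentrations up to 100 uM in 0.5% DMSO, in duplicate. FAS mRNA was measured by qRT-PCR normalised to ACTB, GAPDH and POLR2A; bidirectional fit versus DMSO.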

Read-out in assay [2]: Fatty acid synthase (Homo sapiens) (UniProt P49327)
Kind of assay: LTEA_HepaRG_FASN: Life Technologies and Expression Analysis (LTEA) Assay for Fatty Acid Synthase (FASN) using HepaRG (AID 2283448).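 Further: differentiated human HepaRG liver cells in serum-free induction medium.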 Conditions: mRNA level, 48 h; actives raise or lower the signal. Put shortly:
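In human HepaRG cultures, 48 h chemical exposure (up to 100 uM, 0.5% DMSO) preceded TaqMan qRT-PCR of FASN.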

Read-out in assay [3]: Cyclin Dependent Kinase Inhibitor 1A (CDKN1A), CDKN1A (gene 1026)
Kind of assay: LTEA_HepaRG_CDKN1A: Life Technologies and Expression Analysis (LTEA) Assay for Cyclin Dependent Kinase Inhibitor 1A (CDKN1A) using HepaRG (AID 2283450). Conditions: mRNA level, 48 h; actives raise or lower the signal. The gist of the method: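 Gain or loss of CDKN1A transcript is scored by bidirectional fitting against 0.5% DMSO vehicle. Human HepaRG cultures receive chemicals for 48 h across an 8-point series peaking at 100 uM; expression comes from qRT-PCR.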

Read-out in assay [4]: Cyclin D1 (CCND1), CCND1 (gene 595)
Kind of assay: LTEA_HepaRG_CCND1: Life Technologies and Expression Analysis (LTEA) Assay for Cyclin D1 (CCND1) using HepaRG (AID 2283451). Conditions: mRNA level, 48 h; actives raise or lower the signal. Put shortly: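 Expression change is measured by qRT-PCR in HepaRG cells after 48 h treatment across eight concentrations topping at 100 uM, with duplicate wells and DMSO (0.5%) serving as baseline for bidirectional fitting.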

Read-out in assay [5]: catalase (CAT), CAT (gene 847)
Kind of assay: LTEA_HepaRG_CAT: Life Technologies and Expression Analysis (LTEA) Assay for catalase (CAT) using HepaRG (AID 2283452). Conditions: mRNA level, 48 h; actives raise or lower the signal. Put shortly: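 HepaRG cells in serum-free induction medium, 0.5% DMSO vehicle, exposed 48 h in duplicate over 8 half-log concentrations from 100 uM. CAT mRNA measured by qRT-PCR, normalized to ACTB, GAPDH, POLR2A; bidirectional fit versus DMSO.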

Read-out in assay [6]: flavin-containing dimethylaniline monooxygenases 3 (FMO3), FMO3 (gene 2328)
Kind of assay: LTEA_HepaRG_FMO3: Life Technologies and Expression Analysis (LTEA) Assay for flavin-containing dimethylaniline monooxygenases 3 (FMO3) using HepaRG (AID 2283453).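 On AC50: differentiated human HepaRG liver cells in serum-free induction medium.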 Conditions: mRNA level, 48 h; actives raise or lower the signal. The gist of the method: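 Eight-point concentration-response in serum-free HepaRG cultures (top 100 uM, 0.5% DMSO, 48 h). Read-out: FMO3 mRNA level normalized to three endogenous control genes, fitted bidirectionally versus vehicle.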

Read-out in assay [7]: CFLAR gene, CFLAR (gene 8837)
Kind of assay: LTEA_HepaRG_CFLAR: Life Technologies and Expression Analysis (LTEA) Assay for CFLAR gene using HepaRG (AID 2283455). The settings on record: mRNA level, 48 h; actives raise or lower the signal. Put shortly:
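qRT-PCR read-out (Fluidigm/TaqMan) of CFLAR mRNA, normalized to three housekeeping genes, in differentiated human HepaRG cells after 48 h chemical exposure; 8-point half-log series from 100 uM in 0.5% DMSO; bidirectional curve fitting versus DMSO.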

Read-out in assay [8]: Forkhead box O1 (FOXO1), FOXO1 (gene 2308)
The assay can be described thus: LTEA_HepaRG_FOXO1: Life Technologies and Expression Analysis (LTEA) Assay for Forkhead box O1 (FOXO1) using HepaRG (AID 2283456). The settings on record: mRNA level, 48 h; actives raise or lower the signal. Put shortly:
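HepaRG, 48 h exposure, 8-pt half-log series from 100 uM in 0.5% DMSO, duplicates; Fluidigm qRT-PCR mRNA, housekeeping-normalised; bidirectional fit vs DMSO baseline.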

Read-out in assay [9]: growth arrest and DNA damage 45 (GADD45A), GADD45A (gene 1647)
The assay can be described thus: LTEA_HepaRG_GADD45A: Life Technologies and Expression Analysis (LTEA) Assay for growth arrest and DNA damage 45 (GADD45A) using HepaRG (AID 2283458). Conditions: mRNA level, 48 h; actives raise or lower the signal. Put shortly: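 Eight-point concentration-response in HepaRG cells: 48 h chemical exposure, 0.5% DMSO vehicle, top dose 100 uM. Normalized qRT-PCR mRNA readout with bidirectional fitting relative to DMSO.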

Read-out in assay [10]: Forkhead box O3 (FOXO3), FOXO3 (gene 2309)
Kind of assay: LTEA_HepaRG_FOXO3: Life Technologies and Expression Analysis (LTEA) Assay for Forkhead box O3 (FOXO3) using HepaRG (AID 2283459). The settings on record: mRNA level, 48 h; actives raise or lower the signal. Put shortly:
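qRT-PCR readout of FOXO3 transcript, normalized to three housekeeping genes (ACTB, GAPDH, POLR2A); gain or loss fitted against 0.5% DMSO vehicle. HepaRG cells, 48 h chemical exposure, 8-point half-log series, top 100 uM.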

Read-out in assay [11]: ABC Transporter (ABCB1), ABCB1 (gene 5243)
The assay can be described thus: LTEA_HepaRG_ABCB1: Life Technologies and Expression Analysis (LTEA) Assay for ABC Transporter (ABCB1) using HepaRG (AID 2283460). The settings on record: mRNA level, 48 h; actives raise or lower the signal. Put shortly: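 HepaRG, 48 h exposure, 8-pt half-log series from 100 uM, 0.5% DMSO vehicle, duplicates. Readout: ABCB1 transcript by Fluidigm TaqMan qRT-PCR, housekeeping-normalized; bidirectional curve fit vs DMSO baseline.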

Read-out in assay [12]: growth arrest and DNA damage 45 (GADD45B), GADD45B (gene 4616)
The assay can be described thus: LTEA_HepaRG_GADD45B: Life Technologies and Expression Analysis (LTEA) Assay for growth arrest and DNA damage 45 (GADD45B) using HepaRG (AID 2283461). The settings on record: mRNA level, 48 h; actives raise or lower the signal. Put shortly:
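Human HepaRG monolayers receive chemicals for 48 h at eight half-log concentrations, highest 100 uM, in 0.5% DMSO. Expression is measured by TaqMan qRT-PCR and normalized to ACTB, GAPDH and POLR2A.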

Read-out in assay [13]: ABC Transporter (ABCC3), ABCC3 (gene 8714)
Kind of assay: LTEA_HepaRG_ABCC3: Life Technologies and Expression Analysis (LTEA) Assay for ABC Transporter (ABCC3) using HepaRG (AID 2283462). Conditions: mRNA level, 48 h; actives raise or lower the signal. Put shortly: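 Transcriptional change of ABCC3 in HepaRG after 48 h treatment, determined by qRT-PCR normalized to endogenous controls. Concentrations spanned eight half-log steps to 100 uM in 0.5% DMSO.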

Read-out in assay [14]: ABC Transporter (ABCB11), ABCB11 (gene 8647)
The assay can be described thus: LTEA_HepaRG_ABCB11: Life Technologies and Expression Analysis (LTEA) Assay for ABC Transporter (ABCB11) using HepaRG (AID 2283463). The settings on record: mRNA level, 48 h; actives raise or lower the signal. The gist of the method: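 HepaRG, 48 h exposure, 8-pt half-log CRC top 100 uM, 0.5% DMSO vehicle, duplicates. Readout: TaqMan qRT-PCR of ABCB11 mRNA, housekeeping-normalized (ACTB/GAPDH/POLR2A). Bidirectional fit vs DMSO baseline.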

Read-out in assay [15]: ABC Transporter (ABCC2), ABCC2 (gene 1244)
The assay can be described thus: LTEA_HepaRG_ABCC2: Life Technologies and Expression Analysis (LTEA) Assay for ABC Transporter (ABCC2) using HepaRG (AID 2283464). The settings on record: mRNA level, 48 h; actives raise or lower the signal. The gist of the method:
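After plating and 48 h culture, HepaRG medium is replaced with serum-free induction medium and chemicals are added (8 concentrations, max 100 uM, 0.5% DMSO) for 48 h. Total RNA then undergoes qRT-PCR for ABCC2 with housekeeping normalization.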

Read-out in assay [16]: Broad substrate specificity ATP-binding cassette transporter ABCG2 (Homo sapiens) (UniProt Q9UNQ0)
The assay can be described thus: LTEA_HepaRG_ABCG2: Life Technologies and Expression Analysis (LTEA) Assay for ABC Transporter (ABCG2) using HepaRG (AID 2283465). The settings on record: mRNA level, 48 h; actives raise or lower the signal. The gist of the method:
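HepaRG, 48 h exposure, 8-pt half-log series from 100 uM, 0.5% DMSO vehicle, duplicates. Readout: ABCG2 transcript by qRT-PCR (Fluidigm array), housekeeping-normalized; bidirectional curve fit relative to DMSO baseline.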

Assay [17] in a line: CEETOX_H295R_ESTRONE: CeeTox H295R High-throughput Steroidogenesis Assay for Estrone (AID 2283441).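 Further: estrone secreted into medium measured by LC-MS/MS after dansyl derivatization.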 The settings on record: actives raise or lower the signal. Put shortly: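 Forskolin-stimulated H295R cells are treated 48 h with chemical, and estrone in the medium is measured by LC-MS/MS. Activity is fitted in both directions relative to DMSO controls, with chemicals diluted until MTT viability reaches at least 70%.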

The nature of assay [18]: CEETOX_H295R_PROG: CeeTox H295R High-throughput Steroidogenesis Assay for Progesterone (PROG) (AID 2283442).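 On AC50: human H295R adrenal cells primed with 10 µM forskolin before dosing.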 The settings on record: actives raise or lower the signal. The gist of the method: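 Measured analyte is progesterone secreted by H295R cells at 48 h of chemical treatment, following 10 uM forskolin priming. Quantitation used HPLC-MS/MS against a 7-point standard curve; cytotoxicity was checked by MTT absorbance.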

The nature of assay [19]: CEETOX_H295R_TESTO: CeeTox H295R High-throughput Steroidogenesis Assay for Testosterone (TESTO) (AID 2283457). Conditions: actives raise or lower the signal. Put shortly: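 Steroidogenesis in H295R cells following OECD 456 with minor changes; 48 h exposure. Medium testosterone by HPLC-MS/MS, DMSO as baseline, with MTT viability run in parallel.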
Read-out in assay [20]: Cyclin D2 (CCND2), CCND2 (gene 894)
The assay can be described thus: LTEA_HepaRG_CCND2: Life Technologies and Expression Analysis (LTEA) Assay for Cyclin D2 (CCND2) using HepaRG (AID 2283449).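 Further: CCND2 transcript measured by TaqMan qRT-PCR and normalised to three housekeeping genes.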 The settings on record: mRNA level, 48 h; actives raise or lower the signal. Put shortly: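 HepaRG, 48 h dosing, 8-pt half-log curve from 100 uM, 0.5% DMSO; duplicate wells. Readout: CCND2 transcript by microfluidic qRT-PCR, housekeeping-normalised; bidirectional fit vs DMSO baseline.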

Activity calls are given as the source filed them. How the source made its calls: active means hit-call score of the fitted dose curve at least 0.9, where 1 is the maximum; inactive means score below 0.9.

In PubChem BioAssay (EPA / NIEHS) one finds outcome and AC50 data, which are given here for 7 compounds.

For orientation: AC50 means the midpoint of the concentration-response curve, whichever way the signal moves.

Sequence of Broad substrate specificity ATP-binding cassette transporter ABCG2 (Homo sapiens) (Q9UNQ0 whole entry, looked up): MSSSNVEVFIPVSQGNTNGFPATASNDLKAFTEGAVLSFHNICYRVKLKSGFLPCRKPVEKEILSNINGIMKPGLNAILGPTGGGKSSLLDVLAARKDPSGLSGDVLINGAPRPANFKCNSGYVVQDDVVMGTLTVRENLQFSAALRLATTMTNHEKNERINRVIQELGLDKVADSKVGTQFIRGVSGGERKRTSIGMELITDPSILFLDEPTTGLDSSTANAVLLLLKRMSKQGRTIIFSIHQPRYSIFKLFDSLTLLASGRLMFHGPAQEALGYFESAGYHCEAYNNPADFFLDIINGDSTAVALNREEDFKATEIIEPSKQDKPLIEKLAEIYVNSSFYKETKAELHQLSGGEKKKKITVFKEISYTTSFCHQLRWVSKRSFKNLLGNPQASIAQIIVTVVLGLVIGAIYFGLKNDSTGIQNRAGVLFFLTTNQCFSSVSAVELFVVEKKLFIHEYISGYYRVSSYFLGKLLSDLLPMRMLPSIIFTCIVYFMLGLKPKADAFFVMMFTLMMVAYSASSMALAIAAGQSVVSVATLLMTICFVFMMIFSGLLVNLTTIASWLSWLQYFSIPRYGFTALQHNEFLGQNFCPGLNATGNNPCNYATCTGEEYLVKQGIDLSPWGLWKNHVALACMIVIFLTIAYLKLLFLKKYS
Sequence of Fatty acid synthase (Homo sapiens) (P49327 whole entry, looked up): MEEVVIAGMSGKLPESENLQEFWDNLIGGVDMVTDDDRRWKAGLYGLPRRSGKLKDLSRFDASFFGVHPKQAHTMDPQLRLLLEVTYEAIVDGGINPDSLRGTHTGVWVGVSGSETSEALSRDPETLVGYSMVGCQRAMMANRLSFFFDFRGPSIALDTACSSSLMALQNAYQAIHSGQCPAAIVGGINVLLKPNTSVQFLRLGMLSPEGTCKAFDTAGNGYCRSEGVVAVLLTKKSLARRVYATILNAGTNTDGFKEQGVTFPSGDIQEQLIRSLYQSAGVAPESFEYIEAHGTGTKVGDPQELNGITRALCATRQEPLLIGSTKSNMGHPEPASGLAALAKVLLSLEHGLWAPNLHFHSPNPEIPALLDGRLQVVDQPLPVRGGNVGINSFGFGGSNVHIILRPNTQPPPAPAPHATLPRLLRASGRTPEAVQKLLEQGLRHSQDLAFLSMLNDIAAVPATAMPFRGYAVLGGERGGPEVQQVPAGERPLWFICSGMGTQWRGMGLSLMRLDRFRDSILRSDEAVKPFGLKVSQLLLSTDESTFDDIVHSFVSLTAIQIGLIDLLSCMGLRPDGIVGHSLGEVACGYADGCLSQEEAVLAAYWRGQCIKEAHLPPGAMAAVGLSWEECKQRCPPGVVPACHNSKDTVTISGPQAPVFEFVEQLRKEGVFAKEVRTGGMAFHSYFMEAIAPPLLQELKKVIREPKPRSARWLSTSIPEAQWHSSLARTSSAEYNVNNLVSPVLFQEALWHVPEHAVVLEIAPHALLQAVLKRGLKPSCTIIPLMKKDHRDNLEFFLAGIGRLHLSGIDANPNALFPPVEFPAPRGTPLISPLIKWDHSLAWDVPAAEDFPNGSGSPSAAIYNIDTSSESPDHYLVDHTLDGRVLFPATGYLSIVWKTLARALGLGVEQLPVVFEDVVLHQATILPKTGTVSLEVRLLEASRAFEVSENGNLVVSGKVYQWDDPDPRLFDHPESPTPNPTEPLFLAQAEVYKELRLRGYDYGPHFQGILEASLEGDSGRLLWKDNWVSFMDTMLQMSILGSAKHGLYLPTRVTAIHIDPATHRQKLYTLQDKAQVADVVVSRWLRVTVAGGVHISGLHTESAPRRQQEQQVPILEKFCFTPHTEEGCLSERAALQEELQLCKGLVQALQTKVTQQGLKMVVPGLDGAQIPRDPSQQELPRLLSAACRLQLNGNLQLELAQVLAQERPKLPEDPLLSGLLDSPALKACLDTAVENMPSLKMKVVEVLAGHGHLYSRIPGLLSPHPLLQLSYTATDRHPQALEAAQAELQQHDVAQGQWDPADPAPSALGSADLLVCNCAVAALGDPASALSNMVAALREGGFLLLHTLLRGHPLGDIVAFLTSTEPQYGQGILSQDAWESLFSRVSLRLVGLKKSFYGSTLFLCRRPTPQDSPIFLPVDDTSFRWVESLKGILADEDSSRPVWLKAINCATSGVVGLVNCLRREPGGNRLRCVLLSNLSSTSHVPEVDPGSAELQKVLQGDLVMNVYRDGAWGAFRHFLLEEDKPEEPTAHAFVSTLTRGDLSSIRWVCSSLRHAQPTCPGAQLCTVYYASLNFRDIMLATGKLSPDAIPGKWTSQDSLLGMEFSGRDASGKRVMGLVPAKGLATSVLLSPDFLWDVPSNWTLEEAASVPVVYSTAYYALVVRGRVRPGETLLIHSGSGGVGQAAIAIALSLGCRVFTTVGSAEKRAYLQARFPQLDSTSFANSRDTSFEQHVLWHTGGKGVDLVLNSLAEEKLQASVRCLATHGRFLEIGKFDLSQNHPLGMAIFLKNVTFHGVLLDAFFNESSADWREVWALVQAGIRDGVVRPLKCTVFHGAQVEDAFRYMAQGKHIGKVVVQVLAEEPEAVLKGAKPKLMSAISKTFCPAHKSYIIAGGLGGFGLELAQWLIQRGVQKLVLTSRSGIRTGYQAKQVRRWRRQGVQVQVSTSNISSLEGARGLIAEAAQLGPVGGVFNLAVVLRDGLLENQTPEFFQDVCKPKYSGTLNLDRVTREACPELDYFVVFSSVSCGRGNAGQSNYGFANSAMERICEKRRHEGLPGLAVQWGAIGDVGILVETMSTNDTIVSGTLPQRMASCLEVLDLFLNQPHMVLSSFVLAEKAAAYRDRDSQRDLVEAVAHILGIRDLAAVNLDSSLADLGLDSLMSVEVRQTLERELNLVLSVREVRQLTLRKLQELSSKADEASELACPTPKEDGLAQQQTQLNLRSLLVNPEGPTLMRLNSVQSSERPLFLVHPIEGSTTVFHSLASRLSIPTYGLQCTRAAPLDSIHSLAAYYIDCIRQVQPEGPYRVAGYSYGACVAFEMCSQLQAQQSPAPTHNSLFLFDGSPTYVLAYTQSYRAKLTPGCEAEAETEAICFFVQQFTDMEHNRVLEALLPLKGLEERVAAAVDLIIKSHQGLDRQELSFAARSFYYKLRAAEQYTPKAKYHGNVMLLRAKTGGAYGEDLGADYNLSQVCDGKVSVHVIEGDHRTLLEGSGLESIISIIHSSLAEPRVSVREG

On to `CN(C)CCOC(c1ccccc1)c1ccccc1`, for which the compound was called inactive in assay [1], in assay [3], in assay [4], in assay [5], in assay [6] and in assay [7]. In addition, the outcome in assay [8], in assay [9], in assay [10], in [11], in [12] and in [13] was inactive. The result in [14], in [15] and in assay [16] was inactive. For the same compound, the AC50 in assay [2] was 50 µM (active).
Turning to `COc1cc([N+](=O)[O-])ccc1N`, the compound was classed as inactive in [17] and in [19]. For the same compound, the AC50 in assay [18] was 24.2 µM (active).
For `N=C(N)c1ccc(OCCCCCOc2ccc(C(=N)N)cc2)cc1`, the AC50 in [1] is 4.23 µM (active); in assay [3], 10.1 µM (active); in assay [5] it was 6.7 µM (active); in assay [6], 6.68 µM (active); in [7], 30.5 µM (active); in [8], 43.8 µM (active). Also, the AC50 is 4.21 µM (active) in assay [9]; 4.87 µM (active) in assay [11]; 7.1 µM (active) in assay [12]; 3.46 µM (active) in assay [13]; 4.37 µM (active) in assay [14]; 25.6 µM (active) in assay [15]. Moreover, in assay [16], the AC50 is 2.79 µM (active). In addition, the compound was classed as inactive in assay [20], in assay [4] and in [10].
As to `CCCCCC(C)OC(=O)COc1ccc(Cl)c2cccnc12` (stereo unspecified), the compound was classed as inactive in [18].
`CCCCc1oc2ccccc2c1C(=O)c1cc(I)c(OCCN(CC)CC)c(I)c1`: the AC50 in assay [1] was 66.6 µM (active); in assay [2] it was 9.27 µM (active); in assay [3] it was 68.3 µM (active); in [5], 37.8 µM (active); in assay [6], 48.6 µM (active); in [7], 62.4 µM (active). Also, the AC50 in assay [9] is 59.1 µM (active); in [12] it was 59.6 µM (active); in [13], 22.4 µM (active); in assay [14] it was 52.1 µM (active); in [15], 68.8 µM (active); in assay [16], 61 µM (active). In addition, the compound was called inactive in [20], in [4], in [8], in assay [10] and in assay [11].
For `COc1cccc(O)c1`, the result in assay [18] was inactive.
`CN(Cc1cnc2nc(N)nc(N)c2n1)c1ccc(C(=O)N[C@@H](CCC(=O)O)C(=O)O)cc1`: the result in assay [1], in assay [20], in assay [3], in assay [4], in assay [5] and in assay [6] was inactive. For the same compound, the outcome in [7], in assay [8], in assay [9], in assay [10], in [11] and in assay [12] was inactive. Also, the compound was called inactive in assay [13], in assay [15] and in assay [16]. The AC50 in [2] is 3.33 µM (active); in assay [14] it was 0.206 µM (active).
